Assay [1] in a line: Viability qHTS for spleen associated tyrosine kinase inhibitor (SYKi) naive MV4-11 cells (AID 1963823). Note: nearly all actives have a fitted effect of over 40% in size. As to conditions: MV4-11 AML viability, CellTiter-Glo luminescence, 72 h; series mostly up to 45 µM. In a few lines:
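Luminescence from CellTiter-Glo, developed 10 min at room temperature, gave viability of MV4-11 cells never exposed to SYK inhibitor. Cells (500/well) had been incubated with compounds for 72 hr under standard culture conditions.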
(In general: qHTS replaces the single test concentration by a dilution series.)

The nature of assay [2]: Viability qHTS for spleen associated tyrosine kinase inhibitor (SYKi) drug resistant MV4-11 cells (AID 1963824). Note: nearly all actives have a fitted effect of over 35% in size. The conditions noted are these: SYKi-resistant MV4-11 viability, CellTiter-Glo, 72 h; series mostly up to 45 µM. In a few lines:
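CellTiter-Glo luminescence, read 10 min after reagent addition, reports viability after a 72 hr compound exposure. Cells are an MV4-11 line made resistant to SYK inhibition, seeded at 500 per well onto compound-containing plates.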

Assay [3] is described as follows: Cellular viability qHTS for adrenocortical cancer (ACC) cell line SW-13 (AID 1963989).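 For activity (max response): cells grown in serum-free medium with ITS supplement; % is set by controls: 0 for no effect and ±100 for the full control effect.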 Note: nearly all actives have a fitted effect of over 65% in size. The conditions noted are these: SW-13 ACC cells viability, CellTiter-Glo, 48 h; activity (max response): stronger effect = lower value. In a few lines: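 Compound titrations (up to 46 uM final, in DMSO) were applied to SW-13 cells for 48 h at 37C/5% CO2. Reading used CellTiter-Glo after 20 min at room temperature; fitted curves yielded IC50 and efficacy.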

The nature of assay [4]: Cellular viability qHTS for adrenocortical cancer (ACC) cell line NCI-H295R (AID 1963990). Note: nearly all actives have a fitted effect of over 60% in size. As to conditions: CellTiter-Glo ATP luminescence, 48 h; series mostly up to 46.1 µM. In a few lines: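 Readout: CellTiter-Glo luminescence, 20 min RT. Exposure: 48 h, 37C/5% CO2. Cells: NCI-H295R, ITS-DMEM serum-free. Range: up to 46 uM. Analysis: 4PL fit, IC50 plus efficacy.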

Where “and” joins values, the source holds several entries; their conditions need not be identical. Equal values may be shown once. Results filed as inconclusive are left out. More than one record can exist for a structure, and the calls need not agree. Calls of active or inactive are those of the source. Calls come from the whole dose curve; as a rule, active = well fitted curve in the direction sought with a large enough effect; inconclusive = small, poorly fitted or top-dose-only effect, or another doubt; inactive = no such curve, though single readings can be large; an effect the other way counts as inactive or inconclusive.
Potency is the fitted concentration of half-maximal effect.

Take `Oc1cc(O)cc(/C=C/c2ccc(O)c(O)c2)c1`: the Potency in assay [1] was 5.9 µM (active) and 5.17 µM (active); in assay [2] it was 5.9 µM (active) and 2.59 µM (active). Further, in assay [3], the activity (max response) was -23.2% (inactive). In addition, the Potency entry in assay [4] is “inactive”.
Turning to `CN[C@@H]1[C@H](O)[C@H](NC)[C@H]2O[C@@]3(O)C(=O)C[C@@H](C)O[C@H]3O[C@@H]2[C@H]1O`, the Potency result in assay [1], in assay [2] and in assay [4] was “inactive” throughout. The activity (max response) in assay [3] was 16.5% (inactive).
Consider `CCCCC(CC)CNC(=O)CC(C)OC(=O)CCC(=O)O` (configuration not stated), for which the Potency entry in assay [1], in assay [2] and in assay [4] was “inactive” each time. The activity (max response) in assay [3] is -6.84% (inactive).
For the compound `C[C@]12CC[C@@H]3c4ccc(O)cc4CC[C@H]3[C@@H]1CC[C@@H]2OC(=O)CCC1CCCC1`, the Potency entry in assay [1], in assay [2] and in assay [4] was “inactive” each time. In assay [3], the activity (max response) was 5.6% (inactive).
In the case of `CC(=O)Nc1ccc(OC(=O)c2ccccc2OC(C)=O)cc1`, the Potency entry in assay [1], in assay [2] and in assay [4] was “inactive” in each case. The activity (max response) in assay [3] was 8.82% (inactive).
As to `COCCNCc1ccc(-c2cc3nccc(Oc4ccc(NC(=S)NC(=O)Cc5ccc(F)cc5)cc4F)c3s2)nc1`, the Potency in assay [1] is 0.0164 µM (active); in assay [2] it was 0.0259 µM (active); in assay [3], 28.2 µM (active); in assay [4], 12.6 µM (active).
With `COC(=O)c1cc(Cl)ccc1OC`, the Potency entry in assay [1], in assay [2] and in assay [4] was “inactive” throughout. The activity (max response) in assay [3] was -2.06% (inactive).
Regarding `C=C1/C(=C\C=C2/CCC[C@]3(C)[C@@H]([C@H](C)CCCC(C)(C)O)CC[C@@H]23)C[C@@H](O)C[C@@H]1O`, the Potency in assay [1] is 0.0186 µM (active); in assay [2], 1.48 µM (active); in assay [3] it was 28.2 µM (active); in assay [4], 25.1 µM (active).
Consider `C[C@]12CC[C@@H]3c4ccc(O)cc4C[C@@H](CCCCCCCCCS(=O)CCCC(F)(F)C(F)(F)F)[C@H]3[C@@H]1CC[C@@H]2O` (some centres not stated), for which the Potency entry in assay [1], in assay [2] and in assay [4] was “inactive” in each case. The activity (max response) in assay [3] was -10.5% (inactive).
For `Cc1c(NC(=O)OCC2COCCN2)cn2ncnc(Nc3ccc4c(cnn4Cc4cccc(F)c4)c3)c12` (configuration not stated), the Potency in assay [1] is 4.61 µM (active) and 16.6 µM (active); in assay [2], 5.8 µM (active) and 16.6 µM (active); in assay [3], 22.4 µM (active); in assay [4] it was 31.6 µM (active).
Take `OC[C@H]1O[C@@H](S[C@@H]2O[C@H](CO)[C@H](O)[C@H](n3cc(-c4cccc(F)c4)nn3)[C@H]2O)[C@H](O)[C@@H](n2cc(-c3cccc(F)c3)nn2)[C@H]1O`: the Potency entry in assay [1], in assay [2] and in assay [4] was “inactive” each time. Further, in assay [3], the activity (max response) is 11.8% (inactive).
On to `O=C1OC(COc2ccccc2[N+](=O)[O-])CC1Cc1ccccc1` (configuration not stated), for which the Potency result in assay [1] and in assay [4] was “inactive” in each case. Further, the Potency in assay [2] was 13.2 µM (active). Besides, in assay [3], the activity (max response) was -13.4% (inactive).
Turning to `Cc1noc(C)c1-c1ccc(-c2cc(C(N)=O)c(NC(N)=O)s2)c(O[C@H]2CCNC2)c1`, the Potency in assay [1] was 2.31 µM (active); in assay [2] it was 3.26 µM (active). Besides, the activity (max response) in assay [3] is -22.5% (inactive). In addition, the Potency result in assay [4] is “inactive”.
The like results for `CC(=O)c1ccc(S(=O)(=O)NC(=O)NC2CCCCC2)cc1` were, in that order, “inactive”, “inactive”, 9.54% (inactive) and “inactive”.
With `C[C@@]12C(=O)OC(=O)[C@]1(C)[C@H]1CC[C@@H]2O1`, the Potency in assay [1] is 2.63 µM (active); in assay [2], 2.63 µM (active); in assay [3], 15.8 µM (active); in assay [4], 3.98 µM (active).
As for `CNC[C@H](O)[C@@H](O)[C@H](O)[C@H](O)CO`, the Potency result in assay [1], in assay [2] and in assay [4] was “inactive” throughout. Moreover, the activity (max response) in assay [3] is 1.47% (inactive).
For the compound `C1=C/COCc2cc(ccc2OCCN2CCCC2)Nc2nccc(n2)-c2cccc(c2)COC/1`, the Potency entry in assay [1] was “inactive and 118 nM (active)”; in assay [2] it was “inactive and 130 nM (active)”; in assay [3] it was 4.47 µM (active); in assay [4], 5.01 µM (active).
For `NC(=O)c1nc(F)c[nH]c1=O`, the Potency entry in assay [1], in assay [2] and in assay [4] was “inactive” throughout. Also, the activity (max response) in assay [3] is 0.237% (inactive).
`COc1cc(OC)cc(OC)c1`: the Potency entry in assay [1], in assay [2] and in assay [4] was “inactive” each time. Further, in assay [3], the activity (max response) was 5.62% (inactive).
With `C=CCNC1=C2CC(C)CC(OC)C(O)C(C)/C=C(\C)C(OC(N)=O)C(OC)/C=C/C=C(\C)C(=O)NC(=CC1=O)C2=O` (configuration not stated), the Potency in assay [1] is 0.0934 µM (active); in assay [2], 0.332 µM (active); in assay [3] it was 3.16 µM (active); in assay [4] it was 10 µM (active).
The corresponding values for `CC(C)CNc1ccnc(NCc2csc(-c3ccccc3)n2)n1` are 1.66 µM (active), 1.16 µM (active), 11.2 µM (active) and 11.2 µM (active).
Turning to `CC(C)(O)c1ccccc1CC[C@@H](SCC1(CC(=O)O)CC1)c1cccc(/C=C/c2ccc3ccc(Cl)cc3n2)c1`, the Potency result in assay [1], in assay [2] and in assay [4] was “inactive” each time. For the same compound, the activity (max response) in assay [3] was 11.5% (inactive).
For the compound `CO[C@H]1/C=C/O[C@@]2(C)Oc3c(C)c(O)c4c(O)c(c5c(c4c3C2=O)=NC2(CCN(CC(C)C)CC2)N=5)NC(=O)/C(C)=C/C=C/[C@H](C)[C@H](O)[C@@H](C)[C@@H](O)[C@@H](C)[C@H](OC(C)=O)[C@@H]1C`, the Potency in assay [1] and in assay [2] was 18.6 µM (active) each time. In addition, the activity (max response) in assay [3] was -11.1% (inactive). Further, the Potency entry in assay [4] was “inactive”.

The values are drawn from PubChem BioAssay (NCATS).
